Data: the supplement of paper PMC13380429

Tests used:
[1] = test system: Vero E6 infected with SARS-CoV-2; assay: morphology score (similarity to uninfected cells); higher = more like uninfected cells; conditions: 24 h
[2] = test system: Vero E6 infected with SARS-CoV-2; assay: SARS-CoV-2 infection rate relative to infected DMSO; higher = more infection, active = 60 or less; conditions: 24 h

| Compound | morphology score [1] | SARS-CoV-2 infection rate [2] |
| --- | --- | --- |
| C=C1/C(=C\C=C2/CCC[C@]3(C)[C@@H]([C@H](C)/C=C/[C@H](C)C(C)C)CC[C@@H]23)C[C@@H](O)C[C@@H]1O [doxercalciferol] (10 µM) | -0.0772 | 106% (inactive) |
| CCCCCCCCCCCCCCCC[n+]1ccccc1 [cetylpyridinium] (0.833333 µM) | 0.0939 | 86% (inactive) |
| Nc1nc(NCCc2ccc(O)cc2)nc2nc(-c3ccco3)nn12 (10 µM) | -0.0969 | 111% (inactive) |
| O=C(Cc1ccccc1)Nc1nc2ccc(Cl)cc2c2nc(-c3ccco3)nn12 (10 µM) | -0.00361 | 110% (inactive) |
| COCCOCCOc1ccc(C2=N[C@@](C)(C(=O)O)CS2)c(O)c1 (10 µM) | 0.128 | 102% (inactive) |
| Cc1nc2ccccn2c(=O)c1CCN1CCC(C(=O)c2ccc(F)cc2)CC1 [pirenperone] (10 µM) | 0.172 | 108% (inactive) |
| Oc1cc2c(cc1O)C(c1ccccc1)CNCC2 (centres undefined) (10 µM) | -0.34 | 116% (inactive) |
| C[C@H](NCc1ccc(OCc2cccc(F)c2)cc1)C(N)=O [safinamide] (10 µM) | -0.052 | 115% (inactive) |
| CCS(=O)(=O)c1ccc2oc(-c3ccc4ccccc4c3)nc2c1 [ezutromid] (10 µM) | 0.174 | 98.5% (inactive) |
| CNCCN(C)Cc1c[nH]nc1-c1ccc(O[C@H]2C[C@H](OCCC3CCOCC3)C2)cc1 (10 µM) | -0.0509 | 108% (inactive) |
| NCc1ccccc1CC(=O)N[C@@H]1C(=O)N2C(C(=O)O)=C(CSc3nnnn3CC(=O)O)CS[C@H]12 [ceforanide] (10 µM) | 0.13 | 100% (inactive) |
| COc1ccn2ncc(-c3nc4[nH]nc(NC(=O)c5ccc(F)cc5)c4cc3F)c2c1 (10 µM) | 0.00883 | 111% (inactive) |
| Cc1cc2nc3c(=O)[nH]c(=O)nc-3n(C[C@H](O)[C@H](O)[C@H](O)CO)c2cc1C [riboflavin] (10 µM) | 0.208 | 102% (inactive) |
| N#Cc1c(N)nc(SCC(N)=O)c(C#N)c1-c1ccc(OCC2CC2)cc1 (10 µM) | -0.0282 | 108% (inactive) |
| C=CC(=O)Nc1cc(Nc2nccc(-c3c[nH]c4ccccc34)n2)c(OC)cc1N(C)CCN(C)C (0.833333 µM) | -0.245 | 112% (inactive) |
| Cc1cc2c(cc1C(F)(F)F)N(C(=O)Nc1ccc(Oc3cccnc3C)nc1)CC2 (10 µM) | 0.281 | 90.5% (inactive) |
| CC(C)(C)c1ccc(/C=C/C(=O)Nc2ccc3c(c2)OCCO3)cc1 (10 µM) | -0.068 | 110% (inactive) |
| CC(=N)NCc1cccc(CN)c1 (10 µM) | -0.0209 | 107% (inactive) |
| N[C@@H](C(=O)O)c1ccc(C(=O)O)c(C(=O)O)c1 (racemic) (10 µM) | 0.105 | 98.2% (inactive) |
| CC(C)c1ccc(NC(=O)c2cccs2)c(-c2nc3ccccc3[nH]c2=O)c1 (10 µM) | 0.23 | 83% (inactive) |
| Nc1ccccc1S(N)(=O)=O [2-aminobenzenesulfonamide] (10 µM) | -0.162 | 108% (inactive) |

| Compound | morphology score [1] | SARS-CoV-2 infection rate [2] |
| --- | --- | --- |
| O=C(OCCN1CCOCC1)C1(c2ccccc2)CCCCC1 (10 µM) | -0.00229 | 106% (inactive) |
| O=C(O)c1cc2ccccc2s1 (10 µM) | 0.0676 | 88% (inactive) |
| CCn1c(=O)/c(=C2\Sc3ccccc3N2C)s/c1=C\c1cccc[n+]1CC (10 µM) | 0.136 | 106% (inactive) |
| CN1C(=O)N[C@H](Cc2c[nH]c3c(Cl)cccc23)C1=O [necrostatin-2] (10 µM) | 0.131 | 95% (inactive) |
| Cc1noc(NS(=O)(=O)c2cccc3c(N(C)C)cccc23)c1C (10 µM) | 0.115 | 95.5% (inactive) |
| Cc1cc(Nc2cc(CN3CCOCC3)c3nc(C)c(Cc4ccc(Cl)cc4F)n3n2)n[nH]1 (0.833333 µM) | -0.0116 | 107% (inactive) |
| C=CC(=O)Nc1cccc(Nc2nc(Nc3ccc(Oc4ccnc(C(=O)NC)c4)cc3)ncc2F)c1 (0.833333 µM) | 0.147 | 110% (inactive) |
| Oc1ccc2c(c1)CC[C@H](c1ccccc1)[C@@H]2c1ccc(OCCN2CCCC2)cc1 [lasofoxifene] (0.833333 µM) | 0.106 | 97% (inactive) |
| C[C@H]1CNCCCN1S(=O)(=O)c1cccc2cncc(F)c12 [ripasudil] (10 µM) | 0.438 | 112% (inactive) |
| COC(=O)N[C@H](C(=O)N1CC2(CC2)C[C@H]1c1nc(-c2ccc3c(c2)C(F)(F)c2cc(-c4ccc5[nH]c([C@@H]6[C@H]7CC[C@H](C7)N6C(=O)[C@@H](NC(=O)OC)C(C)C)nc5c4)ccc2-3)c[nH]1)C(C)C [ledipasvir] (10 µM) | 0.191 | 99.5% (inactive) |
| O=C1c2cccc(O)c2C(=O)c2c(O)cc(CO)cc21 [aloe-emodin] (10 µM) | 0.29 | 101% (inactive) |
| CCCN(CCC)S(=O)(=O)c1ccc(C(=O)O)cc1 [probenecid] (10 µM) | -0.0854 | 106% (inactive) |
| CCCN1CCC[C@@H]2Cc3n[nH]cc3C[C@H]21 [quinpirol-(-)] (10 µM) | 0.203 | 92.5% (inactive) |
| CN(NC(=O)CC(=O)NN(C)C(=S)c1ccccc1)C(=S)c1ccccc1 [elesclomol] (10 µM) | 0.879 | 19.5% (active) |
| CC1CCN(CC[C@H]2CCCN2S(=O)(=O)c2cccc(O)c2)CC1 (10 µM) | 0.0739 | 102% (inactive) |
| CCOC(=O)[C@H](C)C[C@@H](Cc1ccc(-c2ccccc2)cc1)NC(=O)CCC(=O)O [sacubitril] (10 µM) | 0.156 | 102% (inactive) |
| COc1ccc2c(c1)c(CC(=O)N1CCOCC1)c(C)n2C(=O)c1ccc(Cl)cc1 (10 µM) | 0.131 | 112% (inactive) |
| O=C1c2ccccc2-n2c1nc1ccccc1c2=O [tryptanthrin] (10 µM) | 0.145 | 96% (inactive) |
| CCc1cncnc1N1CCN(Cc2nc3cc(C(F)(F)F)ccc3[nH]2)CC1 (10 µM) | -0.441 | 116% (inactive) |
| CN1CCN(C(c2ccccc2)c2ccccc2)CC1 [cyclizine] (10 µM) | -0.126 | 108% (inactive) |
| Cc1ccccc1N1CCN(S(=O)(=O)C[C@]23CC[C@H](C[C@@H]2NC(=O)[C@@H](N)CCS(C)(=O)=O)C3(C)C)CC1 (10 µM) | 0.049 | 95% (inactive) |

| Compound | morphology score [1] | SARS-CoV-2 infection rate [2] |
| --- | --- | --- |
| C=CC(=O)O [acrylate] (10 µM) | -0.0871 | 109% (inactive) |
| O=c1[nH]nc2c3c(cccc13)N=C(CN1Cc3ccccc3C1)N2 (10 µM) | 0.219 | 91% (inactive) |
| COC1=C[C@@H]2[C@@H]3Cc4ccc(OC)c(O)c4[C@]2(CCN3C)CC1=O [sinomenine] (10 µM) | 0.141 | 122% (inactive) |
| COC(=O)N1CCN(Cc2cccc(NC(=O)Nc3ccc(C)nc3)c2F)CC1 [omecamtiv-mecarbil] (10 µM) | 0.272 | 99% (inactive) |
| COc1ccc(OC)c([C@@H](O)CNC(=O)CN)c1 [midodrine] (10 µM) | -0.0583 | 108% (inactive) |
| CC(C)(C)c1ccc(S(=O)(=O)/C=C/C#N)cc1 (0.833333 µM) | 0.173 | 89.5% (inactive) |
| CCC(=O)O[C@H]1[C@H](O[C@@H]2[C@@H](C)[C@H](O[C@H]3C[C@@](C)(OC)[C@@H](O)[C@H](C)O3)[C@@H](C)C(=O)O[C@H](CC)[C@@](C)(O)[C@H](O)[C@@H](C)C(=O)[C@H](C)C[C@@]2(C)O)O[C@H](C)C[C@@H]1N(C)C [erythromycin-estolate] (10 µM) | 0.0736 | 114% (inactive) |
| C[C@@](Cc1ccc(O)c(O)c1)(NN)C(=O)O [carbidopa] (10 µM) | -0.0523 | 100% (inactive) |
| CC1=C(/C=C/C(C)=C/C=C/C(C)=C/C(=O)Nc2ccc(O)cc2)C(C)(C)CCC1 [fenretinide] (10 µM) | -0.442 | 116% (inactive) |
| C#C[C@]1(O)CC[C@H]2[C@@H]3CCC4=CC(=O)CC[C@]4(C)[C@H]3CC[C@@]21C [ethisterone] (10 µM) | -0.0671 | 107% (inactive) |
| COCc1c(-c2ccc(NC(=O)Nc3cc(C(F)(F)F)ccc3F)c(F)c2)c2c(N)ncnn2c1CN1CCOCC1 (0.833333 µM) | 0.227 | 96.5% (inactive) |
| CC(=O)c1cc([N+](=O)[O-])c(Sc2ccc(F)cc2F)s1 (10 µM) | 0.534 | 38.5% (active) |
| CC[C@@]1(O)C(=O)OCc2c1cc1n(c2=O)Cc2cc3c(CN(C)C)c(O)ccc3nc2-1 [topotecan] (10 µM) | 0.0619 | 108% (inactive) |
| CN(C)CCn1nnnc1SCC1=C(C(=O)O)N2C(=O)[C@@H](NC(=O)Cc3csc(N)n3)[C@H]2SC1 [cefotiam] (10 µM) | 0.212 | 100% (inactive) |
| CC(C)Oc1ccc(-c2nc(-c3cccc4c3CC[C@H]4NCCC(=O)O)no2)cc1C#N (10 µM) | 0.181 | 96.5% (inactive) |
| O=C(NCC(=O)N1CCCC1)Nc1ccc2cnccc2c1 (10 µM) | 0.182 | 98% (inactive) |
| O=C(NCCS(=O)(=O)c1ccc(C(F)(F)F)cn1)c1ccc(Cl)cc1 (10 µM) | 0.178 | 99% (inactive) |
| CCC(CO)(C(=O)OC1CC2CCC(C1)[N+]2(C)C)c1ccccc1 (centres undefined) [troventol] (10 µM) | -0.023 | 106% (inactive) |
| CC(C)CCC[C@@H](C)[C@H]1CC[C@H]2[C@@H]3CCC4=CC(=NO)CC[C@]4(C)[C@H]3CC[C@]12C [olesoxime] (10 µM) | -0.0917 | 106% (inactive) |
| O=C(CCCN1CC=C(n2c(=O)[nH]c3ccccc32)CC1)c1ccc(F)cc1 [droperidol] (10 µM) | 0.0599 | 112% (inactive) |
